For some assays here: Measured potencies and affinities stand elsewhere.

Common to all, as to set-up: scale not given: direction of the effect not stated beside the values
For assay [1], the target named is Protein translocase subunit SecA (Escherichia coli (strain K12)) (UniProt P10408). Briefly: Assay to Identify E. coli SecA ATPase Inhibitors. Format: functional. The settings on record: 30 µM.
Assay [2] has as its target T1, Ubiquitin-activating enzyme e1, putative (Leishmania donovani (strain BPK282A1)) (UniProt E9BSI1).
T1 sequence (whole entry): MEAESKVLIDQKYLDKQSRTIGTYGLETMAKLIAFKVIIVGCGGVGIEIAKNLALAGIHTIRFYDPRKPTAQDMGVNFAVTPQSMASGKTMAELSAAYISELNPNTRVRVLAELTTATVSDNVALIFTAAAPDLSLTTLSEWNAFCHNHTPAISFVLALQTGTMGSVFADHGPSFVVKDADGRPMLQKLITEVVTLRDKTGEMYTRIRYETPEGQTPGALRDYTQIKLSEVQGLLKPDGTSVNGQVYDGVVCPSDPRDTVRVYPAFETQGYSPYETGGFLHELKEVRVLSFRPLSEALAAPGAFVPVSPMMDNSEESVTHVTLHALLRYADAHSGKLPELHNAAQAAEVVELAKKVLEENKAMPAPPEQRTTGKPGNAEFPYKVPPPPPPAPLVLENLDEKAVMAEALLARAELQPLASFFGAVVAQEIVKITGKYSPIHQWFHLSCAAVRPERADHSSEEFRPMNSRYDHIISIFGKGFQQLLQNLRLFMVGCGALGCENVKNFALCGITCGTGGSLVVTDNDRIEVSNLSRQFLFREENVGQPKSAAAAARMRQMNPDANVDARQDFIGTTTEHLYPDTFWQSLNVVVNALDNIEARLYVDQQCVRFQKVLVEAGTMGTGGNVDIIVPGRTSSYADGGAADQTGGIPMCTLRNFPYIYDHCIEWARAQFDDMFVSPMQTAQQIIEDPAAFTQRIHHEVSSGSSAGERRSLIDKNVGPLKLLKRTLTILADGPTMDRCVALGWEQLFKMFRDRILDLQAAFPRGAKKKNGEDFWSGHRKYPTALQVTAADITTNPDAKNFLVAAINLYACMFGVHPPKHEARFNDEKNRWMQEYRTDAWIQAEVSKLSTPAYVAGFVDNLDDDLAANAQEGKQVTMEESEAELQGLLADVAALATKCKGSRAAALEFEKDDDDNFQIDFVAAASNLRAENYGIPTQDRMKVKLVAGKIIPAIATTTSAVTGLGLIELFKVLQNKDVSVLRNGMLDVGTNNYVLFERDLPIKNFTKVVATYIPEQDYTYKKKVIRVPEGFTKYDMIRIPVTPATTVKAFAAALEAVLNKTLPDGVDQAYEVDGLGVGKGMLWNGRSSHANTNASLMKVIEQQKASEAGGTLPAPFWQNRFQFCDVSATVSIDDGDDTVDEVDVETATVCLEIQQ
The experiment in a line: Leishmania donovani Ubiquitin Activating Enzyme (LdE1). Format: functional. To be noted: 30 µM.

The target in assay [3] is AMP-activated protein kinase, AMPK (Homo sapiens) (UniProt P54646+O43741+P54619+Q9UGJ0+Q9Y478+Q13131+Q9UGI9). Briefly: AMP-dependent Kinase enzyme assay. An in vitro enzyme assay that detects ADP turnover that is directly proportional to AMPK activity. This uses naive AMPK that is activated during the assay with MK-8722. Format: functional. The settings on record: 30 µM.

Assay [4] addresses Sialic acid-binding Ig-like lectin 9 (Homo sapiens) (UniProt Q9Y336). Briefly: Hs-Siglec9 ALPHAscreen SOP 20170721. The settings on record: 10 µM.
Assay [5] relates to Trypanosoma cruzi. The experiment in a line: Trypanosoma cruzi phosphomannomutase and mannose-1-phosphate guanylyltransferase assay. It is filed as functional. The settings on record: 10 µM.
In assay [6] the target is T2, Arginase-2, mitochondrial (Homo sapiens) (UniProt P78540).
T2 sequence (whole entry): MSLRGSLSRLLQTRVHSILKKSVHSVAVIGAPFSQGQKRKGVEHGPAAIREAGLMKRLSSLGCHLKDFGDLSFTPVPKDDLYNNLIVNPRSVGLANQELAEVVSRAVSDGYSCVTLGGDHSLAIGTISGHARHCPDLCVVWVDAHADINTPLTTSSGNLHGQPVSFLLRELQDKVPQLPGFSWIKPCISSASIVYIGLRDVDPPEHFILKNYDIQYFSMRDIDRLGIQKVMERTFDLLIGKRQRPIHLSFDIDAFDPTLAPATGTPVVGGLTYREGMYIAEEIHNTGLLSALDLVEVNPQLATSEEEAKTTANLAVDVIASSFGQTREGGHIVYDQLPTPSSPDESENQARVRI
The experiment in a line: in vitro enzyme assay to detect the production of urea directly proportional to the activity of Arginase II. Also: in the data most compounds retested in dose-response had high values. It is filed as functional. The settings on record: 33.3 µM.

The target in assay [7] is T3, Proteasome subunit beta (Trypanosoma cruzi) (UniProt O96673).
T3 sequence (whole entry): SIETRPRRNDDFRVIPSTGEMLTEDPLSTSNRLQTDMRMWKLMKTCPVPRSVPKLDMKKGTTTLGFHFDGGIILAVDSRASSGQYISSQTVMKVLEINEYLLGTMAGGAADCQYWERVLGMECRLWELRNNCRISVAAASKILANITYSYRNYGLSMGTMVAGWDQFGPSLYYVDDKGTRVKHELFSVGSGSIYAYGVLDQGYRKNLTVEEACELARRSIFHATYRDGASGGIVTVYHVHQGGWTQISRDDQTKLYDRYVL
The experiment in a line: Trypanosoma cruzi proteasome chymotrypsin-like activity (TcProtChymo) assay. Also: in the data most compounds retested in dose-response had high values. To be noted: 9.37 µM. It is filed as functional.

The species entered for assay [8] is Homo sapiens. The experiment in a line: To identify inhibition of the IFN signalling (Jak-Stat) pathway via expression of an eGFP reporter gene under the control of an IFN-stimulated response element (ISRE) containing MxA promoter. Format: functional. To be noted: 30 µM. A general note: In a reporter assay the amount or activity of a reporter protein is the signal.

For assay [9], the target named is T4, Tyrosyl-tRNA synthetase, putative (Trypanosoma cruzi (strain CL Brener)) (UniProt Q4DSP6).
T4 sequence (whole entry): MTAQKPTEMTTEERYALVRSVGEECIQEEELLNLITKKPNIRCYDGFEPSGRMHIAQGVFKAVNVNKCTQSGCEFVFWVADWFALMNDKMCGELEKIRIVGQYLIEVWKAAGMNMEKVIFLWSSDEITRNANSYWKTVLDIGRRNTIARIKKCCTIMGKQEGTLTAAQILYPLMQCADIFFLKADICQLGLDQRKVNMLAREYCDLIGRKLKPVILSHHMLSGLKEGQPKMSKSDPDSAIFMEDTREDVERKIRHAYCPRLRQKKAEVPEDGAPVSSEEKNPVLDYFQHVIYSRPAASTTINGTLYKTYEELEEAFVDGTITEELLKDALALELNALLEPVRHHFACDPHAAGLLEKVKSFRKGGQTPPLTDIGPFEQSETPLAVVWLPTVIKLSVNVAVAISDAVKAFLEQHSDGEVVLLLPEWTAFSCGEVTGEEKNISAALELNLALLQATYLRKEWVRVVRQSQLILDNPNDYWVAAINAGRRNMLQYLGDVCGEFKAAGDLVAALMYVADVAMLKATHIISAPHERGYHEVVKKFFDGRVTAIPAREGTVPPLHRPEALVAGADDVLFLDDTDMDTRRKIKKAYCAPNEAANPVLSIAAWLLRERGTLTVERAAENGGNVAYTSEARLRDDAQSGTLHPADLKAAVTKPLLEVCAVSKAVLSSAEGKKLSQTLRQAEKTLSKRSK
The experiment in a line: Trypanosoma cruzi tyrosyl tRNA synthetase (TcYRS) _High Tyrosine SOP. Also: in the data most compounds retested in dose-response had high values. It is filed as functional. To be noted: 30 µM.

In assay [10] the target is T4, Tyrosyl-tRNA synthetase, putative (Trypanosoma cruzi (strain CL Brener)). Briefly: Trypanosoma cruzi tyrosyl tRNA synthetase (TcYRS) SOP. It is filed as functional. To be noted: 30 µM.
Assay [11] addresses Chromo domain-containing protein 1 (Saccharomyces cerevisiae (strain ATCC 204508 / S288c) (Baker's yeast)) (UniProt P32657). The experiment in a line: ScCHD-1 Enzyme Inhibition Assay. Also: in the data most compounds retested in dose-response had high values. Format: functional. The settings on record: 30 µM.

Chain of Protein translocase subunit SecA (Escherichia coli (strain K12)) (P10408 whole entry): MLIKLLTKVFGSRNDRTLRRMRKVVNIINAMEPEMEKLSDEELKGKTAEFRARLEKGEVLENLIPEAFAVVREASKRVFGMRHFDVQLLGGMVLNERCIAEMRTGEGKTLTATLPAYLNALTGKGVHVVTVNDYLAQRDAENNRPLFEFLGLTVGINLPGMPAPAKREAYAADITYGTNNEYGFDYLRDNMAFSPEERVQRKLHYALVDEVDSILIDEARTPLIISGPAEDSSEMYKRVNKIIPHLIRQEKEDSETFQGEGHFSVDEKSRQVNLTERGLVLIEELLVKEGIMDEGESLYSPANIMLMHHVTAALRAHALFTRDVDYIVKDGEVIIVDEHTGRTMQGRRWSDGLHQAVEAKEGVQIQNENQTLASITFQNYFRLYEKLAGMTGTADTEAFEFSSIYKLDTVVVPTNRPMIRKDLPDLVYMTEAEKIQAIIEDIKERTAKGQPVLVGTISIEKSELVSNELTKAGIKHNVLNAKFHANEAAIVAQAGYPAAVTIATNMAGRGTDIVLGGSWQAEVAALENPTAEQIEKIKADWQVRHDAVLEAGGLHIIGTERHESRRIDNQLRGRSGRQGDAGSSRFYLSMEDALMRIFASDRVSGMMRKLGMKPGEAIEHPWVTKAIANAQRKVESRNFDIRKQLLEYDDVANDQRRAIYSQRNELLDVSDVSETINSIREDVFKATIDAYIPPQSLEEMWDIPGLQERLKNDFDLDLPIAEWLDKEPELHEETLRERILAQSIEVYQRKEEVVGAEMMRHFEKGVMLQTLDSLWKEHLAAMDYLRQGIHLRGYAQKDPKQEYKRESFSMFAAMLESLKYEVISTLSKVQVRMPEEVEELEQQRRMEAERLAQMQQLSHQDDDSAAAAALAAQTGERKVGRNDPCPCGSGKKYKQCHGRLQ
Chain of Sialic acid-binding Ig-like lectin 9 (Homo sapiens) (Q9Y336 whole entry): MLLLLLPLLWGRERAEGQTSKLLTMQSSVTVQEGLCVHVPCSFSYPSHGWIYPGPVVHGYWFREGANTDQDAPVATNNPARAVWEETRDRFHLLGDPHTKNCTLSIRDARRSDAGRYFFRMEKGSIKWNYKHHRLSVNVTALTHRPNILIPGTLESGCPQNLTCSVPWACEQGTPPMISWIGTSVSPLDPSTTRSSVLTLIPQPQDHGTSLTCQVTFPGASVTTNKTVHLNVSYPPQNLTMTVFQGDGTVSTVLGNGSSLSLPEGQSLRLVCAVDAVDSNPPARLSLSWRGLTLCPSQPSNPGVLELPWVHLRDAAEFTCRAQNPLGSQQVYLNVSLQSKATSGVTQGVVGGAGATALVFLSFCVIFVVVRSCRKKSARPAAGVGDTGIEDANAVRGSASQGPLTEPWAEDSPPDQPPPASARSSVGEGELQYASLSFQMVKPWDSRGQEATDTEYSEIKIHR
Chain of Chromo domain-containing protein 1 (Saccharomyces cerevisiae (strain ATCC 204508 / S288c) (Baker's yeast)) (P32657 whole entry, the tested form may be a part): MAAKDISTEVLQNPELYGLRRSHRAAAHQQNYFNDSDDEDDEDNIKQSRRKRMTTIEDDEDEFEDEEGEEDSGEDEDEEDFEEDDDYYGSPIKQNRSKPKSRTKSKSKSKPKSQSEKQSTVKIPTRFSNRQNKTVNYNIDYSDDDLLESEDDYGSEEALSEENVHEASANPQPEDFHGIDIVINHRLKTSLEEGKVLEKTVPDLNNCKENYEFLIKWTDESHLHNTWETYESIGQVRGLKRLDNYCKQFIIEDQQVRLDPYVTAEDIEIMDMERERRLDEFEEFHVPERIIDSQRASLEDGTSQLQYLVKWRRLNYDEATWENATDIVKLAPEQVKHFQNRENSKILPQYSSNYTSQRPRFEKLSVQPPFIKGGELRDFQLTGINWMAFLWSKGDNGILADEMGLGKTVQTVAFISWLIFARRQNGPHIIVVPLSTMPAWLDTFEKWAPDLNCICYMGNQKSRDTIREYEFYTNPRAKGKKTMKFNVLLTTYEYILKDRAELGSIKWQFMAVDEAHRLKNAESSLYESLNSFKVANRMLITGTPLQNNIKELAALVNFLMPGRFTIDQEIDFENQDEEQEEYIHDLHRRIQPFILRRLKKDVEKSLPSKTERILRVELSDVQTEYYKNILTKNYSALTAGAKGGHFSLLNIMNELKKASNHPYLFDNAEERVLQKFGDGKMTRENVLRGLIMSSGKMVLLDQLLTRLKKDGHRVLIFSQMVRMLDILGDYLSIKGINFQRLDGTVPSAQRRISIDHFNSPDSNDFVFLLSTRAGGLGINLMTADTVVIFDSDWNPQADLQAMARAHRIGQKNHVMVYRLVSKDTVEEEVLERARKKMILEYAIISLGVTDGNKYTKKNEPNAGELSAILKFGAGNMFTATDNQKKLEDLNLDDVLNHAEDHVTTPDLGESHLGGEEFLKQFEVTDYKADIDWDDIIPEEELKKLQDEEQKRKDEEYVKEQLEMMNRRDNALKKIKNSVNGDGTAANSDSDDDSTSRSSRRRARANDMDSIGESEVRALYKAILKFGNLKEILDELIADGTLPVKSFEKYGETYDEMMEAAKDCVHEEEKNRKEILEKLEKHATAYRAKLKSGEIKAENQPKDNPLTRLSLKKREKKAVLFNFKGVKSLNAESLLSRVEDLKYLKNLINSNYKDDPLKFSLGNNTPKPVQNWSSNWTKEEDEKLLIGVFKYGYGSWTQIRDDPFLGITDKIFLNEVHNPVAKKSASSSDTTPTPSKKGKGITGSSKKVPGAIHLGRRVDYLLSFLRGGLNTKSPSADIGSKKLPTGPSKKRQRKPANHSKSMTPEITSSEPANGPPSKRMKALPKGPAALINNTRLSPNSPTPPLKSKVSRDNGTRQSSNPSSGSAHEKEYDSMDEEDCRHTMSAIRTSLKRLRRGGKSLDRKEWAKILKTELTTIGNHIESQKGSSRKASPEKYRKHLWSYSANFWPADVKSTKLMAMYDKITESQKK

Regarding `COc1ccc(-c2noc(C(=O)NCCN3CCCCC3)n2)cc1OC`, the Percent Effect in [1] is -7.28%; in [2] it was 14.7%; in assay [3], -14.8%; in assay [4] it was 5.74%; in assay [5], 8.25%; in [6], -18.8%. Moreover, the Percent Effect in assay [7] was 1.85%; in assay [8], 6.7%; in assay [9], 3.17%; in assay [10], -5.13%; in [11] it was -13.9%.

Turning to `CCn1nc(CNC(=O)C2CC(=O)N(C3CCCC3)C2)c2ccccc21` (stereo not given), the Percent Effect is -9.13% in assay [1]; 2.7% in assay [2]; 3.05% in assay [3]; 28.4% in [4]; -1.74% in [5]; -2.86% in [6]. In addition, the Percent Effect is 3.79% in assay [7]; 10.4% in assay [8]; -0.529% in [9]; 2.44% in assay [10]; -3.19% in [11].

Regarding `Cc1cc(-c2nnn(CCC(N)=O)n2)ccc1F`, the Percent Effect in [1] is -3.96%; in assay [2], 13.7%; in assay [3], -6.12%; in [4] it was 8.1%; in assay [5], 5.75%; in assay [6], -2.79%. Further, the Percent Effect is 15.3% in [7]; 11.3% in assay [8]; 8.33% in assay [9]; 13.6% in assay [10]; -2.17% in [11].

As to `Cc1ccc(C(=O)NC2CCN(Cc3noc(CC(C)C)n3)CC2)s1`, the Percent Effect in assay [1] was -4.45%; in [2] it was 2.6%; in [3], 3.54%; in [4], 0.891%; in assay [5] it was -8.75%; in assay [6], -8.28%. In addition, the Percent Effect is 8.82% in [7]; 29.7% in assay [8]; -3.23% in [9]; 1.24% in [10]; -1.38% in assay [11].

Turning to `COCCN1CCC(NCc2cccnc2)C1` (stereo not given), the Percent Effect in [1] was -5.87%; in assay [2] it was -2.6%; in assay [3], -0.869%; in assay [4] it was -1.42%; in [5] it was -5.06%; in [6] it was 2.49%. In addition, the Percent Effect in assay [7] is 5.74%; in assay [8] it was 16.6%; in [9], 1.94%; in [10] it was -4.88%; in assay [11], -3.65%.

As to `Cc1cc(C(=O)N2CCCCC2C)ccc1NCC(=O)N1CCOCC1` (stereo not given), the Percent Effect in assay [1] is -3.46%; in assay [2] it was 18.2%; in [3], 9.95%; in assay [4], -0.936%; in [5], 8.8%; in assay [6], 5.69%. The Percent Effect in [7] is 15.5%; in assay [8], 29.1%; in assay [9], -2.91%; in assay [10], 24.4%; in [11] it was -5.86%.

Take `Cc1ccc(CC2CCCN2CC(=O)NCc2cccnc2)cc1` (stereo not given): the Percent Effect was -4.01% in assay [1]; 2.63% in [2]; 5.21% in [3]; 3.98% in assay [4]; 1.66% in assay [5]; -5.92% in assay [6]. Besides, the Percent Effect is 14.1% in assay [7]; -8.66% in assay [8]; 4.25% in assay [9]; 13% in assay [10]; -4.98% in [11].

Take `O=C(c1ccc[nH]1)N1C[C@H]2CC[C@@H]1CN(C1Cc3ccccc3C1)C2`: the Percent Effect is -0.308% in assay [1]; 8.11% in assay [2]; -3.81% in assay [3]; 12.3% in assay [4]; 3.62% in assay [5]; 23.1% in assay [6]. The Percent Effect is 10.7% in assay [7]; -4.7% in [8]; 6.45% in assay [9]; 18.5% in assay [10]; -2.58% in [11].

With `CN1N=C(C(=O)Nc2cc(F)ccc2OCC2CCCO2)CCC1=O` (stereo not given), the Percent Effect in assay [1] is -1.5%; in assay [2] it was -5.2%; in assay [3], 12%; in assay [4] it was 2.24%; in [5], 7.3%; in [6] it was -6.41%. Further, the Percent Effect is 6.25% in assay [7]; -6.34% in assay [8]; 1.94% in assay [9]; 2.44% in assay [10]; -8.4% in [11].

For the compound `Cc1cc(=O)[nH]c(CCNC(=O)C(c2ccc(F)cc2)N(C)C)n1` (stereo not given), the Percent Effect in assay [1] is 6.03%; in assay [2], 11%; in assay [3], -3.97%; in assay [4], 1.73%; in [5] it was -5.75%; in assay [6], -14%. Further, the Percent Effect in [7] was 13.3%; in assay [8], 26.9%; in assay [9], 10.4%; in assay [10], 11.1%; in assay [11], 0.214%.

(Values after ChEMBL document CHEMBL3988442, “University of Dundee, Small-Polar-MMV Screening Library” (2021).)
